Measurements from PMC7862700, “An all-to-all approach to the identification of sequence-specific readers for epigenetic DNA modifications on cytosine”.

Tests used:
Assay in all cases: DAPPL (digital affinity profiling via proximity ligation, sequencing); 10 mM Tris-HCl pH 7.5, 50 mM NaCl, 1 mM DTT, 4% glycerol, room temperature, 30 min; GST-TFs on glutathione beads, 16-mer random dsDNA library, 0.1% formaldehyde crosslink after washing; high values mean tight binding
Details in all cases: protein: recombinant; tags: N-terminal GST; dsDNA, one strand shown
[1] = molecular target: T1, FLI1 (Homo sapiens, UniProt Q01543 1-452)
T1 sequence: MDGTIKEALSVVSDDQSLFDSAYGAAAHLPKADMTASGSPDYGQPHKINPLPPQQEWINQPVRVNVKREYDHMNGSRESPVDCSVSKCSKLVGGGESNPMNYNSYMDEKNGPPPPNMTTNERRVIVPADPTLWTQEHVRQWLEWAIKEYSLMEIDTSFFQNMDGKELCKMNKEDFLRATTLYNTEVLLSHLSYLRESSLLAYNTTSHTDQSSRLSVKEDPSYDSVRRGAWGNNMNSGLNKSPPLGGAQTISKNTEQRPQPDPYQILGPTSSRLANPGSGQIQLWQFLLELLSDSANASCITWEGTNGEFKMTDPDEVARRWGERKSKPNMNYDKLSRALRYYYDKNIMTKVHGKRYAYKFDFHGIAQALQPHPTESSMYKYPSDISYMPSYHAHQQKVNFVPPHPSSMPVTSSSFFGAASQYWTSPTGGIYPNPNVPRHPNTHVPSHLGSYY
In short: (§1)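 Each value of binding signal is a hexamer's read frequency for a factor divided by the same hexamer's frequency in the tag-only sample. Barcoded, bead-captured GST fusions of human transcription factors made in yeast were pooled with that sample and incubated with 200 nmole of a random double-stranded 16-mer DNA library in Tris/NaCl/DTT/glycerol buffer at room temperature for 30 min. Washing, 0.1% formaldehyde crosslinking, proximity ligation, PCR and Illumina NextSeq500 sequencing followed.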

[2] = molecular target: T2, ELK1 (Homo sapiens, UniProt P19419 1-428)
T2 sequence: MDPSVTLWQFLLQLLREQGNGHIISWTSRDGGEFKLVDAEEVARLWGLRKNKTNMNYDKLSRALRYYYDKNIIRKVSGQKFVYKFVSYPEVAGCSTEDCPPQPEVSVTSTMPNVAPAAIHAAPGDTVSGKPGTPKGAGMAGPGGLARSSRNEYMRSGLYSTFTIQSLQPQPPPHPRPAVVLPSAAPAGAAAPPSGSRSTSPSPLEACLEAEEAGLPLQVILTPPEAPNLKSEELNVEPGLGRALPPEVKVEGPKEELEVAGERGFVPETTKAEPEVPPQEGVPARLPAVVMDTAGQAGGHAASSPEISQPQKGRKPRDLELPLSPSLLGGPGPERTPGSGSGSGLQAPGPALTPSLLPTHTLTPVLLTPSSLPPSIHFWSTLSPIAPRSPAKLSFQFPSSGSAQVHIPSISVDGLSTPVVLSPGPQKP
In short: as §1

[3] = molecular target: T3, GABPA (Homo sapiens, UniProt Q06546 1-454)
T3 sequence: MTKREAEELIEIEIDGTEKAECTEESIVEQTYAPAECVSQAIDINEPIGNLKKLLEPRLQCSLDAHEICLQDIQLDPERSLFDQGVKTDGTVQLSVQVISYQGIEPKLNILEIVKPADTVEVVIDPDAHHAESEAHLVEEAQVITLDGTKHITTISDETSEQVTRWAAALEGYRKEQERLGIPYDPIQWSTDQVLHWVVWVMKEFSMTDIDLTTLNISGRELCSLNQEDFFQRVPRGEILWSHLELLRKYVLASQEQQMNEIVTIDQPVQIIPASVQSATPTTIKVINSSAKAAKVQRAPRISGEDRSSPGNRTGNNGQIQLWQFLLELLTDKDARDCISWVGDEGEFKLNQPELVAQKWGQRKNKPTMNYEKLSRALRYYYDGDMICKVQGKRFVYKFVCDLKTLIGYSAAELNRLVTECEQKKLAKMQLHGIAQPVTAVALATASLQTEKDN
In short: as §1

[4] = molecular target: T4, ERG (Homo sapiens, UniProt P11308 1-479)
T4 sequence: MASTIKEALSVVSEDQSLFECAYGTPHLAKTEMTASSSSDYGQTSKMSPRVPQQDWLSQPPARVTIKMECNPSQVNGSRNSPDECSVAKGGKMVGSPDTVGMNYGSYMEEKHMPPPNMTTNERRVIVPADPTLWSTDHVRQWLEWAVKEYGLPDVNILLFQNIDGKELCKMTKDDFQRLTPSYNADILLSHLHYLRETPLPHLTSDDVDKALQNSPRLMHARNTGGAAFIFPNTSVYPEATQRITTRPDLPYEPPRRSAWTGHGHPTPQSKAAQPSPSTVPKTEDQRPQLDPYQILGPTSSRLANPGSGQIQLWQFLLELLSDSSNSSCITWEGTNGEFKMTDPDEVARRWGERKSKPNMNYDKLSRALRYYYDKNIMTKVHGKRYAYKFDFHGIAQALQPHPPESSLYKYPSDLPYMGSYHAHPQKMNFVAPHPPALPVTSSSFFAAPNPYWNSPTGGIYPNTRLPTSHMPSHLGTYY
In short: as §1

[5] = molecular target: ELF1 (Homo sapiens, UniProt P32519 1-619)
ELF1, sequence (P32519 whole entry): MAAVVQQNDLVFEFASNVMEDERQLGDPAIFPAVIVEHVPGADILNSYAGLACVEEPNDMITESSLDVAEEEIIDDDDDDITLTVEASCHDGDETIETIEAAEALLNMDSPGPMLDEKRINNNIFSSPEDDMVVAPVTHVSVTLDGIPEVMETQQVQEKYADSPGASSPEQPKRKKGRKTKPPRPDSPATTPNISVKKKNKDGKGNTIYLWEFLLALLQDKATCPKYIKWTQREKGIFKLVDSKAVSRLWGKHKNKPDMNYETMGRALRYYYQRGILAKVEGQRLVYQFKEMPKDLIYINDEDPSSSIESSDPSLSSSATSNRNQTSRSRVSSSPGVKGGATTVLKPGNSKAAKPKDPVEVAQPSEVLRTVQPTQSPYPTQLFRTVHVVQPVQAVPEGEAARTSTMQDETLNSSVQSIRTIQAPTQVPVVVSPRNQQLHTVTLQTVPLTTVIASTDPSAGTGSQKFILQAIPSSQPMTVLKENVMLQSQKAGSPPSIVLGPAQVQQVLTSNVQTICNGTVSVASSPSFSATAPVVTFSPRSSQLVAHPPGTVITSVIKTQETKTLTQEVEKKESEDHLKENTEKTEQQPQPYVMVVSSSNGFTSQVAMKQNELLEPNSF
In short: as §1

[6] = molecular target: T5, EHF (Homo sapiens, UniProt Q9NZC4 1-300)
T5 sequence: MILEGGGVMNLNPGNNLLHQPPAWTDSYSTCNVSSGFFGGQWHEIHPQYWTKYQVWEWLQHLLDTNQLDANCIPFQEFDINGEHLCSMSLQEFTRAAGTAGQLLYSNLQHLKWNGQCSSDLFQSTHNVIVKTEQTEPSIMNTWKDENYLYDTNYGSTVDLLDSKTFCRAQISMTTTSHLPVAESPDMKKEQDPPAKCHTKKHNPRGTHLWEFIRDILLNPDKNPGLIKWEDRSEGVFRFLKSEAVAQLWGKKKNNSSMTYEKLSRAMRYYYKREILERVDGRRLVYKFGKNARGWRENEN
In short: as §1

[7] = molecular target: SPI1 (Homo sapiens, UniProt P17947 1-270)
In short: as §1

[8] = molecular target: SPIB (Homo sapiens, UniProt Q01892 1-262)
SPIB, sequence (Q01892 whole entry): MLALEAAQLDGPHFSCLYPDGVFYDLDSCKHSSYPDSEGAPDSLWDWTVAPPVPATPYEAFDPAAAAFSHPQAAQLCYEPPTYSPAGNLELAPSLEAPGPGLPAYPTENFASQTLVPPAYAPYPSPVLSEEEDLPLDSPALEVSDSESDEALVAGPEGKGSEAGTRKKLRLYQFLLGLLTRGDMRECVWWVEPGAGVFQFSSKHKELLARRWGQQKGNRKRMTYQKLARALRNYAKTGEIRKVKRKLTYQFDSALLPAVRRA
In short: as §1

[9] = molecular target: T6, ELK3 (Homo sapiens, UniProt P41970 1-407)
T6 sequence: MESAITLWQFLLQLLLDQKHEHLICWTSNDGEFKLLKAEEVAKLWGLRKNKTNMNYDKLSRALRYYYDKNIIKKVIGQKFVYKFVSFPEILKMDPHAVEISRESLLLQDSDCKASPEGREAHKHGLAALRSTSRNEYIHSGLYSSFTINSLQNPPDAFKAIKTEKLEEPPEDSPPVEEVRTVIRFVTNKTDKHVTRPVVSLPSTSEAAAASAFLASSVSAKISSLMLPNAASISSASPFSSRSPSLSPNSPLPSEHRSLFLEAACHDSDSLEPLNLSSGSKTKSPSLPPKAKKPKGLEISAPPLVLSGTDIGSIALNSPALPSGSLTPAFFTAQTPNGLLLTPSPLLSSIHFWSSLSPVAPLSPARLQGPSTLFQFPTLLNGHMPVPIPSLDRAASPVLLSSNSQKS
In short: as §1

[10] = molecular target: T7, FEV (Homo sapiens, UniProt Q99581 1-238)
T7 sequence: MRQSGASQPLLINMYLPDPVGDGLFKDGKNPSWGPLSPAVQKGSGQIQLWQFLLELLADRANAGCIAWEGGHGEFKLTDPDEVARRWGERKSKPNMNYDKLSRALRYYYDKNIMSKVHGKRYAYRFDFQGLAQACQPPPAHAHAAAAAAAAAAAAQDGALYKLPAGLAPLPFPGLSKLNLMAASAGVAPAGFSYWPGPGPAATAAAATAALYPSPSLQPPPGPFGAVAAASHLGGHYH
In short: as §1

[11] = molecular target: ETV5 (Homo sapiens, UniProt P41161 1-510)
ETV5, sequence (P41161 whole entry): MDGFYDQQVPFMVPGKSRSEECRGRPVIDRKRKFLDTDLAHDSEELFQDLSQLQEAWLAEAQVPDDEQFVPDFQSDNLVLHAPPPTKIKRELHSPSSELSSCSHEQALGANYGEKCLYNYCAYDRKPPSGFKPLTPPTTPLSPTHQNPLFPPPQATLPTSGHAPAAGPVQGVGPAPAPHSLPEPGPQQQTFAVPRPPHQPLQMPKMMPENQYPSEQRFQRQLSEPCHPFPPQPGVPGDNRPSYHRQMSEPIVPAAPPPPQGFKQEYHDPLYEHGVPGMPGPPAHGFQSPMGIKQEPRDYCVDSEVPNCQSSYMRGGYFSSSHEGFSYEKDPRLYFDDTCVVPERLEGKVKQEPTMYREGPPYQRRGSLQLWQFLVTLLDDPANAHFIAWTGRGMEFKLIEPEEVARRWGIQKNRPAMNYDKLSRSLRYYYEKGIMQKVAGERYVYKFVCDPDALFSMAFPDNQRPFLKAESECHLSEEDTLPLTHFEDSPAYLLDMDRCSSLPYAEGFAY
In short: as §1

[12] = molecular target: T8, SPIC (Homo sapiens, UniProt Q8N5J4 1-248)
T8 sequence: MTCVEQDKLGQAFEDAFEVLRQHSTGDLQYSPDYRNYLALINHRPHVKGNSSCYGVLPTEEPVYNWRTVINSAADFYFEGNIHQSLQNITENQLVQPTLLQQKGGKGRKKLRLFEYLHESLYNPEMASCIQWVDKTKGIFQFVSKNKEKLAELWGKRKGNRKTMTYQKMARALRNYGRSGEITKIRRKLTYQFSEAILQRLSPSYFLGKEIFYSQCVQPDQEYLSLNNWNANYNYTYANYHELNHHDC
In short: as §1

[13] = molecular target: ELF4 (Homo sapiens, UniProt Q99607 1-663)
ELF4, sequence (Q99607 whole entry): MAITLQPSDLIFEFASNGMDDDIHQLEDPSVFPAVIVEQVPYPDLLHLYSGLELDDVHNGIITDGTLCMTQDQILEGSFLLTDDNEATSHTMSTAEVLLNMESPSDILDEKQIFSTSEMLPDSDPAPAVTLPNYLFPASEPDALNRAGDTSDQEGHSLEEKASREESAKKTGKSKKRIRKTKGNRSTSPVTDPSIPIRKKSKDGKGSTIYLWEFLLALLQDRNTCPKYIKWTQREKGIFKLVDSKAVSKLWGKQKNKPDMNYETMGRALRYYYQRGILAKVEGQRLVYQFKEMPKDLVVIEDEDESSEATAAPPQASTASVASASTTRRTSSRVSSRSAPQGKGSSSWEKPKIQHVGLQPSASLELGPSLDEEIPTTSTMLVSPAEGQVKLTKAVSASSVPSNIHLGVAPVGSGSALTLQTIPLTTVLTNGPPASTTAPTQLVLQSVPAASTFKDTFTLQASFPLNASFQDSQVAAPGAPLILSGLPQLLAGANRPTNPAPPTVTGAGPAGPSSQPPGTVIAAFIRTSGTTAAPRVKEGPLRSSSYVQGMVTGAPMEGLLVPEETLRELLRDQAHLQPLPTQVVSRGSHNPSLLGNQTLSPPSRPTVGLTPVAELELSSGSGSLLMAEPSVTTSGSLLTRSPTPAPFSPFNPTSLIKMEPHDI
In short: as §1

[14] = molecular target: T9, ELK4 (Homo sapiens, UniProt P28324-2 1-405)
T9 sequence: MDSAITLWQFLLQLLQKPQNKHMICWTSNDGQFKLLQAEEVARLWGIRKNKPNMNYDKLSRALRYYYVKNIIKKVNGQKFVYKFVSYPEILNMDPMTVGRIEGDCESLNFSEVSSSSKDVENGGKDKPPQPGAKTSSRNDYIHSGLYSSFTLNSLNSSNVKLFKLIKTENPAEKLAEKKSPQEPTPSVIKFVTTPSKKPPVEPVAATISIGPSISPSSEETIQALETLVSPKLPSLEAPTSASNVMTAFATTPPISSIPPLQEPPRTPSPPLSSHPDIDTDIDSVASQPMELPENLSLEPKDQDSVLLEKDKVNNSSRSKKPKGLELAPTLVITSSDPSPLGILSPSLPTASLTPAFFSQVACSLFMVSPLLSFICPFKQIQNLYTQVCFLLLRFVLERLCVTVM
In short: as §1

[15] = molecular target: T10, ETV2 (Homo sapiens, UniProt O00321 1-342)
T10 sequence: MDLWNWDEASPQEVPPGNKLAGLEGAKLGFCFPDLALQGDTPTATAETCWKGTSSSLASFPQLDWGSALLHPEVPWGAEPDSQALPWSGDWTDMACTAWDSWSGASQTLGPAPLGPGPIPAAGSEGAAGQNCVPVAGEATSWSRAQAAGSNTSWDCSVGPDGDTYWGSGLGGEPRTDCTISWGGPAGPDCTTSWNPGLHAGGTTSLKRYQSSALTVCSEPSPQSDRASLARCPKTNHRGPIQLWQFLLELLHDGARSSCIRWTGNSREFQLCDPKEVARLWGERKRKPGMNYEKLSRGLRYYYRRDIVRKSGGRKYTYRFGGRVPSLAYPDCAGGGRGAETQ
In short: as §1

[16] = molecular target: T11, ELF3 (Homo sapiens, UniProt P78545 1-371)
T11 sequence: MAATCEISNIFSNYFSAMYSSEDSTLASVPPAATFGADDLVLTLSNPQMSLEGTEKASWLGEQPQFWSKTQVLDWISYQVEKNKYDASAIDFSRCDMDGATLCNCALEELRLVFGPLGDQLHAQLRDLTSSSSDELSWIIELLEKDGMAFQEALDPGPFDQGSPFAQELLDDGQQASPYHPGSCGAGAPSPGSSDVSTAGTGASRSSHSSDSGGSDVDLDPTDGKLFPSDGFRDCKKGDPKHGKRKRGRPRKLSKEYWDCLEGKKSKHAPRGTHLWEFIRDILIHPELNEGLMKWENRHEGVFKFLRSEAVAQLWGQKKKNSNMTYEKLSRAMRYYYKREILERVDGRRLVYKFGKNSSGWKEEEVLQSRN
In short: as §1

[17] = molecular target: ETV1 (Homo sapiens, UniProt P50549 1-477)
ETV1, sequence (P50549 whole entry): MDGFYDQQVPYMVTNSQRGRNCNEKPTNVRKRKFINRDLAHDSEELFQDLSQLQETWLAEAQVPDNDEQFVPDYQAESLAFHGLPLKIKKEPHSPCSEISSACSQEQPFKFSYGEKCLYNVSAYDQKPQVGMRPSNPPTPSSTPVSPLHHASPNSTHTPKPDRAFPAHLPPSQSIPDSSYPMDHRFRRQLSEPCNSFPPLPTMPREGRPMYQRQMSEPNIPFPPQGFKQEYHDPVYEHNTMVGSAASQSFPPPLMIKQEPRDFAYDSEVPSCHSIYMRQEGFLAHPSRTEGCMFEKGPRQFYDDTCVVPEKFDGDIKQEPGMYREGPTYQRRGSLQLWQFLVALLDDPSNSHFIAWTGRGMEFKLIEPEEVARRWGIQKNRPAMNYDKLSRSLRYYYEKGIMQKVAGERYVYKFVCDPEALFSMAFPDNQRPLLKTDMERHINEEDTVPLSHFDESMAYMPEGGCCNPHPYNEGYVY
In short: as §1

Sequence | binding signal [1] | binding signal [2] | binding signal [3] | binding signal [4] | binding signal [5] | binding signal [6] | binding signal [7] | binding signal [8] | binding signal [9] | binding signal [10] | binding signal [11] | binding signal [12] | binding signal [13] | binding signal [14] | binding signal [15] | binding signal [16] | binding signal [17]
TGGCAG | 1.19 fold enrichment (6-mer frequency, TF over GST control) | 1.09 fold enrichment (6-mer frequency, TF over GST control) | 1.07 fold enrichment (6-mer frequency, TF over GST control) | 1.01 fold enrichment (6-mer frequency, TF over GST control) | 1.06 fold enrichment (6-mer frequency, TF over GST control) | 1.11 fold enrichment (6-mer frequency, TF over GST control) | 1.1 fold enrichment (6-mer frequency, TF over GST control) | 1.12 fold enrichment (6-mer frequency, TF over GST control) | 1.21 fold enrichment (6-mer frequency, TF over GST control) | 1.18 fold enrichment (6-mer frequency, TF over GST control) | 1.07 fold enrichment (6-mer frequency, TF over GST control) | 1.05 fold enrichment (6-mer frequency, TF over GST control) | 1.02 fold enrichment (6-mer frequency, TF over GST control) | 1.01 fold enrichment (6-mer frequency, TF over GST control) | 1.29 fold enrichment (6-mer frequency, TF over GST control) | 1.02 fold enrichment (6-mer frequency, TF over GST control) | 1.05 fold enrichment (6-mer frequency, TF over GST control)
GTCCCT | 1.15 fold enrichment (6-mer frequency, TF over GST control) | 1.29 fold enrichment (6-mer frequency, TF over GST control) | 1.2 fold enrichment (6-mer frequency, TF over GST control) | 1.24 fold enrichment (6-mer frequency, TF over GST control) | 1.28 fold enrichment (6-mer frequency, TF over GST control) | 1.27 fold enrichment (6-mer frequency, TF over GST control) | 1.38 fold enrichment (6-mer frequency, TF over GST control) | 1.18 fold enrichment (6-mer frequency, TF over GST control) | 1.16 fold enrichment (6-mer frequency, TF over GST control) | 1.28 fold enrichment (6-mer frequency, TF over GST control) | 1.18 fold enrichment (6-mer frequency, TF over GST control) | 1.29 fold enrichment (6-mer frequency, TF over GST control) | 1.31 fold enrichment (6-mer frequency, TF over GST control) | 1.27 fold enrichment (6-mer frequency, TF over GST control) | 1.22 fold enrichment (6-mer frequency, TF over GST control) | 1.23 fold enrichment (6-mer frequency, TF over GST control) | 1.26 fold enrichment (6-mer frequency, TF over GST control)
GCACAT | 1.16 fold enrichment (6-mer frequency, TF over GST control) | 1.05 fold enrichment (6-mer frequency, TF over GST control) | 1.16 fold enrichment (6-mer frequency, TF over GST control) | 1.2 fold enrichment (6-mer frequency, TF over GST control) | 1.1 fold enrichment (6-mer frequency, TF over GST control) | 1.14 fold enrichment (6-mer frequency, TF over GST control) | 1.14 fold enrichment (6-mer frequency, TF over GST control) | 1.08 fold enrichment (6-mer frequency, TF over GST control) | 1.17 fold enrichment (6-mer frequency, TF over GST control) | 1.23 fold enrichment (6-mer frequency, TF over GST control) | 1.2 fold enrichment (6-mer frequency, TF over GST control) | 1.14 fold enrichment (6-mer frequency, TF over GST control) | 1.12 fold enrichment (6-mer frequency, TF over GST control) | 1.06 fold enrichment (6-mer frequency, TF over GST control) | 1.09 fold enrichment (6-mer frequency, TF over GST control) | 1.11 fold enrichment (6-mer frequency, TF over GST control) | 1.1 fold enrichment (6-mer frequency, TF over GST control)
